# Results from ChEMBL document CHEMBL3988442, “University of Dundee, Small-Polar-MMV Screening Library” (2021).
# In all, about 48,000 compounds went through this assay and about 13,000 (27%) showed an effect of 50% or more. Some of the results follow.
# Tested on: Wolbachia pipientis
# Experiment: Anti-Wolbachia Cell-Based Screen
# Assay type: functional
# Parameters: scale not given: in the data most compounds retested in dose-response had high values
# Conditions: 5 µM
row,Structure (SMILES),Percent Effect [%]
1,CN(C)S(=O)(=O)N1CCC[C@]2(C[C@@H](Oc3ccccn3)CO2)C1.O=C(O)C(F)(F)F,-2.011
2,COC(=O)CCNC(=O)c1cccc(C(=O)N(C)c2ccccc2)c1,2.44
3,CCN(CCC(=O)OC)C(=O)c1cccc(Cn2nc(C)cc2C)c1,2.618
4,CN(C)C(=O)[C@@H]1CCO[C@@H]2CCN(Cc3ccccc3)C[C@@H]21.O=C(O)C(F)(F)F,-6.959
5,Cc1cc(CS(=O)(=O)NC2CCCCC2)on1,4.481
6,CCN1CCn2c(C)cnc2C12CCN(C(=O)CC(C)C)CC2.O=C(O)C(F)(F)F.O=C(O)C(F)(F)F,-11.73
7,Cc1nn(CC(C)C)c(N(C)C)c1CNCc1cccnc1N(C)C,-5.662
8,COCCN1CCN(CC(=O)N(C)Cc2ccc(C)o2)CC1C (stereo unspecified),6.475
9,CS(=O)(=O)NCc1noc2c1CN(C(=O)C1CCC1)CC2,102.9
10,CN(C)c1cc(C(=O)N2CCN(c3cnccn3)CC2)ccn1,-5.802
11,Cc1n[nH]c(C2CN(Cc3csc(C4CC4)n3)CCO2)n1 (stereo unspecified),-12.76
12,COCCOc1cc(C(=O)N2CC(C)c3ccccc32)ccn1 (stereo unspecified),-1.249
13,CCOc1ccc(NC(=O)c2ccc(C#N)cc2C)cc1CO,-12.77
14,Cn1ccc(CN2CCC(Cc3ccccc3)CC2)cc1=O,141.3
15,CC(C)N1CCC(NCc2cccnc2N(C)C)CC1,4.897
16,COc1ccc(C(=O)N2CCCC2c2ccco2)cc1OC (stereo unspecified),-0.7331
17,CCC(NC(=O)NCc1ccoc1C)c1c(C)nn(C)c1C (stereo unspecified),3.251
18,COc1ccc(OCc2nc(C(=O)N3CC(O)C3)co2)cc1,-10.13
19,Cc1c(C(=O)N2CCCC2c2cnn(C)c2)nnn1-c1ccccc1 (stereo unspecified),-1.391
20,Cc1ccc(N(Cc2ccco2)C(=O)CC2=NN(C)C(=O)C2)cc1,134.3
21,O=C(N[C@@H]1CCNC[C@H]1O)c1ccc(F)c(F)c1,7.783
22,CCn1c(N)nc2cc(C(=O)N3CCN(c4nccs4)CC3)cnc21,5.725

row,Structure (SMILES),Percent Effect [%]
1,Cn1ccc(C(=O)N2CCCC(Cc3cccc4cccnc34)C2)n1 (stereo unspecified),100.6
2,CN(c1c(F)cccc1F)S(=O)(=O)c1cc2c(c(C(=O)O)c1)OCCO2,7.763
3,O=C(CC1CCCC1)N1CCC(c2nnc(-c3ccccn3)o2)CC1,116.1
4,COc1ccccc1N1CCC(CNC(=O)N(C)Cc2ccco2)C1 (stereo unspecified),0.07203
5,Cn1cc(C(=O)CC2CCCN2C(=O)c2cccc3ncccc23)cn1 (stereo unspecified),103.8
6,COc1cccc(S(=O)(=O)NC(=O)COc2c(C)cccc2C)c1,-5.351
7,Cc1ccc(N2CCC(NC(C)c3cccs3)CC2)nc1 (stereo unspecified),-4.773
8,CC(=O)c1cccc(OCCCC(=O)N(C)Cc2cnn(C)c2)c1,-7.913
9,Clc1cc(CN2CCCC(Cn3cncn3)C2)c2ncccc2c1 (stereo unspecified),-5.34
10,Cc1nn(-c2ccccc2)nc1C(=O)N1CCCC1c1cnn(C)c1 (stereo unspecified),5.794
11,Cc1cc(C[C@@H]2COC[C@@H]2NC(=O)CN2CCCC2)on1,-5.725
12,CCN(CCNC(=O)C1CCN(C(C)=O)CC1)c1ccccc1C,-4.01
13,CCCc1cnc(C)nc1N1CCC2(CCCO2)CC1,-4.323
14,Cc1cccc(CN2CCO[C@H]3[C@@H](OCc4ccncc4)CC[C@@H]32)n1.O=C(O)C(F)(F)F.O=C(O)C(F)(F)F.O=C(O)C(F)(F)F,103.5
15,Cc1[nH]ncc1CCCNC(=O)N1CCN2CCCCC2C1 (stereo unspecified),-2.363
16,O=C(NC1CC1)[C@@H]1CCO[C@@H]2CCN(C3CCOCC3)C[C@@H]21.O=C(O)C(F)(F)F,-4.22
17,CN1[C@H](Cn2cncn2)C[C@@H]2CN(Cc3ccsc3)CC[C@@H]21.O=C(O)C(F)(F)F.O=C(O)C(F)(F)F,-21.59
18,CC1COCCN1C(=O)COc1cccc(Oc2ccccn2)c1 (stereo unspecified),91.48
19,COc1ccc(-c2ccccc2CN)c(OC)c1,-11.71
20,CC(C)N(C)C(=O)c1coc(CN2CCN(c3ccccc3F)CC2)n1,-13.9
21,Cc1cccc(NCC(=O)NC2(C#N)CCCC2)c1C(=O)N1CCCC1,-22.31
22,Cc1nn(C)c(Cl)c1C1CCCN1C(=O)c1cc(C2CC2)on1 (stereo unspecified),102.8

row,Structure (SMILES),Percent Effect [%]
1,CCc1nc(C)c([C@H]2CN(C)C[C@@H]2C(=O)NCc2ccccc2OC)[nH]1,-8.879
2,CCn1ccnc1CN(C)c1cc(OC)ncn1,2.5
3,O=C(O)[C@@H]1CN(Cc2cc3c(cc2Cl)OCO3)C[C@H]1C1CC1,-1.718
4,Cc1c(CNCCCOc2cccnc2)c2ccccc2n1CC(N)=O,-2.741
5,CCCNC(=O)c1cc2c([nH]c1=O)CC(c1cccs1)CC2=O (stereo unspecified),1.208
6,CCn1c(N)nc2cc(C(=O)N3CCCN(C)CC3)cnc21,-5.515
7,CC1CCN(S(=O)(=O)NCc2ccccc2Cn2cncn2)CC1,5.954
8,COc1ccccc1N1CCC(CNCc2cccc(C#N)c2)C1 (stereo unspecified),-2.203
9,CN(C)c1cc(CNC(=O)c2cccnc2O)ccn1,123.9
10,CCN1CCN(CCNC(=O)c2sc(C)nc2C)CC1,76.69
11,CN(Cc1nnc(C2CC2)n1C)C1CCN(CCS(C)(=O)=O)C1 (stereo unspecified),-20.16
12,Cc1ccccc1C(CC(=O)N1CCc2sccc2C1)NC(N)=O (stereo unspecified),98.58
13,CC(O)CN1CCC(=O)N(Cc2ccccc2)Cc2ccccc21 (stereo unspecified),125.3
14,COc1ccc(N2CCN(C(=O)CCn3nccc3C)CC2(C)C)cc1,-0.9656
15,O=C(c1cc(Br)ccc1Cl)N1CCN(Cc2ccco2)CC1,8.904
16,CC(C)Cc1nc(NC(=O)c2cc(-c3cccnc3)n[nH]2)n[nH]1,127.5
17,CN(C)Cc1nnc(C2CCCN(c3nccc4ccccc34)C2)n1C (stereo unspecified),5.407
18,CCn1ncc2c1C(COC)CN(Cc1nccs1)C2 (stereo unspecified),93.87
19,O=C(O)C(F)(F)F.c1cnc(N2CCO[C@H]3CN(CC4CCOC4)C[C@H]32)cn1 (stereo partly specified),122.8
20,O=C(O)c1cc(-c2ccncc2)cc(S(=O)(=O)NCc2ccccn2)c1,-3.238
21,O=C(c1cc(C2CC2)[nH]n1)N1CCN(Cc2ccc3c(c2)OCO3)CC1,118.4
22,Cc1cc(=O)[nH]c(-n2nc(C)c(CCC(=O)NCc3cccs3)c2C)n1,127.2
